# From the supplement of paper PMC3414501
# Structures can show the parent of a compound that is named as a salt.
# How the values were obtained:
# [1] = system: S. cerevisiae SK1 pCDA2-eGFP (USY613), sporulating; test: CDA2-GFP sporulation assay sensitivity score (z-score vs DMSO controls); higher = stronger inhibition of sporulation, active = hit call of the paper;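 note: active if sensitivity score above 5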
# [2] = system: S. cerevisiae AD1-9 (efflux-pump deficient), vegetative growth in YPD; test: growth sensitivity score (doubling time z-score vs DMSO controls); higher = slower growth, strongly negative scores also mark growth inhibition (complete suppression), active = hit call of the paper
# In short: (§1)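 Saccharomyces cerevisiae strains BY4741 and AD1-9 were seeded in rich medium in microtiter plates at an OD600 of 0.065. Compounds were added at a 1:100 dilution of DMSO stock. Optical density was read every 15 min for 24 hours on a Tecan GENios reader. Average doubling time was the time taken to reach a set generation point divided by generation number, and the growth sensitivity score was (compound mean − DMSO-control mean)/DMSO-control SD, using eight DMSO controls per experiment.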
# [3] = system: S. cerevisiae BY4741 (wild-type), vegetative growth in YPD; test: as above
# In short: as §1
Structure (SMILES),CDA2-GFP sporulation assay sensitivity score [1],growth sensitivity score [2],growth sensitivity score [3]
"Clc1ccc2c(c1)CCc1cccnc1C2=C1CCNCC1 [Desloratadine] (stock concentration (mM, diluted 1:100): 10)",8.67 (inactive),60.1 (active),-0.47 (inactive)
"COc1ccc2[nH]c([S+]([O-])Cc3ncc(C)c(OC)c3C)nc2c1 (configuration not stated) [Esomeprazole mg] (stock concentration (mM, diluted 1:100): 4.8)",3.2 (inactive),-2.89,0.69 (inactive)
"COC(=O)C1=C(C)NC(C)=C(C(=O)OC2CCCN(Cc3ccccc3)C2)C1c1cccc([N+](=O)[O-])c1 (configuration not stated) [Benidipine hydrochloride] (stock concentration (mM, diluted 1:100): 6)",4.32 (inactive),-3.4,1.95 (inactive)
"CN1CCC(=C2c3ccccc3CC(=O)c3sccc32)CC1 [Ketotifen fumarate] (stock concentration (mM, diluted 1:100): 8.9)",4.44 (inactive),-0.77 (inactive),0.49 (inactive)
"CC(=O)NCCCCCCNC(C)=O [Hexamethylene bisacetamide] (stock concentration (mM, diluted 1:100): 10)",0.71 (inactive),1.99 (inactive),1.69 (inactive)
"CC(=O)Nc1ccc(CC(=O)O)cc1 [Actarit] (stock concentration (mM, diluted 1:100): 10)",0.84 (inactive),0.98 (inactive),-2 (inactive)
"CCC(=O)NS(=O)(=O)c1ccc(-c2c(-c3ccccc3)noc2C)cc1 [Parecoxib] (stock concentration (mM, diluted 1:100): 9.8)",5.02 (inactive),0.73 (inactive),-0.35 (inactive)
"CCCN[C@H]1CCc2nc(N)sc2C1 [Pramipexole] (stock concentration (mM, diluted 1:100): 10)",-1.03 (inactive),51 (active),-0.06 (inactive)
"CCN1CCCC1CNC(=O)c1cc(S(=O)(=O)CC)c(N)cc1OC (configuration not stated) [Amisulpride] (stock concentration (mM, diluted 1:100): 10)",-0.38 (inactive),-0.73 (inactive),-0.22 (inactive)
"COc1ccc(-c2cc(=O)c3c(OC)c(OC)c(OC)c(OC)c3o2)cc1OC [Nobiletin] (stock concentration (mM, diluted 1:100): 10)",5.43 (inactive),3.87 (active),4.43 (active)
"CCN(CC)CC(=O)Nc1c(C)cccc1C [Lidocaine] (stock concentration (mM, diluted 1:100): 9.6)",0.09 (inactive),-0.9 (inactive),-0.16 (inactive)
"COc1cc(C)c(Cc2cnc(N)nc2N)cc1OC [Ormetoprim] (stock concentration (mM, diluted 1:100): 10)",0.05 (inactive),-2.46,-1.06 (inactive)
"O=C1[C@H]2CCCC[C@H]2C(=O)N1CCCCN1CCN(c2nsc3ccccc23)CC1 [Perospirone hydrochloride] (stock concentration (mM, diluted 1:100): 9.4)",2.69 (inactive),2.19 (active),3.13 (active)
"CN1CCN(c2nc3cc(C(F)(F)F)ccc3n3cccc23)CC1 (stock concentration (mM, diluted 1:100): 10)",–,–,351 (active)
"COc1ccc(CN2CCN(C(c3ccc(F)cc3)c3ccc(F)cc3)CC2)c(OC)c1OC [Lomerizine dihydrochloride] (stock concentration (mM, diluted 1:100): 8.7)",13.1 (active),–,2.29 (active)
"CCOC(=O)[C@@]1(CCCCCCOc2ccc(Cl)cc2)CO1 [Etomoxir] (stock concentration (mM, diluted 1:100): 10)",5.49 (inactive),8.16 (active),1.54 (inactive)
"N[C@@H](C(=O)N[C@@H]1C(=O)N2C(C(=O)O)=C(CSc3cn[nH]n3)CS[C@H]12)c1ccc(O)cc1 [Seapuron] (stock concentration (mM, diluted 1:100): 8.6)",–,-1.14 (inactive),-0.6 (inactive)
"COC1=C(OC)C(=O)C(CCCCCCCCCCO)=C(C)C1=O [Idebenone] (stock concentration (mM, diluted 1:100): 10.2)",0.12 (inactive),–,15.6 (active)
"CCOC(=O)C1=C(COCCN)NC(C)=C(C(=O)OC)C1c1ccccc1Cl (configuration not stated) [Amlodipine base] (stock concentration (mM, diluted 1:100): 13.9)",5.4 (active),–,14.2 (active)

Structure (SMILES),CDA2-GFP sporulation assay sensitivity score [1],growth sensitivity score [2],growth sensitivity score [3]
"COc1cc(C)nc(-n2nc(C)cc2OC)n1 [Mepirizole] (stock concentration (mM, diluted 1:100): 10)",-1.87 (inactive),-0.94 (inactive),-1.02 (inactive)
"COc1cc2nc(N3CCN(C(=O)c4ccco4)CC3)nc(N)c2cc1OC [Prazosin] (stock concentration (mM, diluted 1:100): 10)",1.07 (inactive),2.31 (active),-0.58 (inactive)
"CS(=O)(=O)c1ccc(C2=C(c3ccccc3)C(=O)OC2)cc1 [Rofecoxib] (stock concentration (mM, diluted 1:100): 10)",0.79 (inactive),-0.37 (inactive),0.04 (inactive)
"Clc1ccccc1C(c1ccccc1)(c1ccccc1)n1ccnc1 [Clotrimazole] (stock concentration (mM, diluted 1:100): 10)",3.7 (inactive),2.49 (active),62.8 (active)
"C[C@H]1COc2c(N3CCN(C)CC3)c(F)cc3c(=O)c(C(=O)O)cn1c23 [Levofloxacin] (stock concentration (mM, diluted 1:100): 10)",-0.01 (inactive),–,-0.66 (inactive)
"CC[C@H](C)C(=O)O[C@H]1CCC=C2C=C[C@H](C)[C@H](CC[C@@H]3C[C@@H](O)CC(=O)O3)[C@H]21 [Mevastatin] (stock concentration (mM, diluted 1:100): 10)",0.51 (inactive),130 (active),2.89 (active)
"CCc1c2c(nc3ccc(OC(=O)N4CCC(N5CCCCC5)CC4)cc13)-c1cc3c(c(=O)n1C2)COC(=O)[C@]3(O)CC [Irinotecan hydrochloride] (stock concentration (mM, diluted 1:100): 8.7)",–,2.14 (active),-1.27 (inactive)
"COc1cc([C@@H]2c3cc4c(cc3[C@@H](O[C@@H]3O[C@@H]5CO[C@@H](C)O[C@H]5[C@H](O)[C@H]3O)[C@H]3COC(=O)[C@H]23)OCO4)cc(OC)c1O [Etoposide] (stock concentration (mM, diluted 1:100): 10)",3.42 (inactive),59.2 (active),0.01 (inactive)
"CS(=O)(=O)c1ccc(-c2cc(Br)sc2-c2ccc(F)cc2)cc1 (stock concentration (mM, diluted 1:100): 10)",12.1 (inactive),8.97 (active),-0.63 (inactive)
"C#C[C@]1(O)CC[C@H]2[C@@H]3[C@H](C)CC4=C(CCC(=O)C4)[C@H]3CC[C@@]21C [Tibolone] (stock concentration (mM, diluted 1:100): 10)",5.97 (inactive),10.2 (active),0.52 (inactive)
"O=C(NCCN1CCOCC1)c1ccc(Cl)cc1 [Moclobemide] (stock concentration (mM, diluted 1:100): 10)",0.72 (inactive),0.15 (inactive),-0.18 (inactive)
"COCCCC/C(=N\OCCN)c1ccc(C(F)(F)F)cc1 [Fluvoxamine] (stock concentration (mM, diluted 1:100): 7.7)",-1.51 (inactive),9.45 (active),2.43 (active)
"CCC(=O)O[C@]1(C(=O)SCF)[C@H](C)C[C@H]2[C@@H]3C[C@H](F)C4=CC(=O)C=C[C@]4(C)[C@@]3(F)[C@@H](O)C[C@@]21C [Fluticasone propionate] (stock concentration (mM, diluted 1:100): 10)",-2.57 (inactive),-1.65 (inactive),-0.58 (inactive)
"CCCCC[C@H](O)/C=C/[C@H]1[C@H](O)CC(=O)[C@@H]1CCCCCCC(=O)O [Prostaglandin E1] (stock concentration (mM, diluted 1:100): 10)",6.45 (inactive),0.11 (inactive),-0.67 (inactive)
"CCn1cc(C(=O)O)c(=O)c2cc(F)c(N3CCN(C)CC3)cc21 [Pefloxacin mesylate] (stock concentration (mM, diluted 1:100): 7.9)",-0.85 (inactive),3.65 (active),-1.1 (inactive)
"CCOc1cc(CC(=O)N[C@@H](CC(C)C)c2ccccc2N2CCCCC2)ccc1C(=O)O [Repaglinide] (stock concentration (mM, diluted 1:100): 10)",2 (inactive),–,2.53 (active)
"COc1cc2c(cc1OC)C(=O)C(CC1CCN(Cc3ccccc3)CC1)C2 (configuration not stated) [Donepezil] (stock concentration (mM, diluted 1:100): 9.1)",4.44 (inactive),3.1 (active),2.75 (active)
"O=C(CCCN1CCC(O)(c2ccc(Cl)cc2)CC1)c1ccc(F)cc1 [Haloperidol] (stock concentration (mM, diluted 1:100): 10)",8.19 (active),22.7 (active),5.41 (active)
